# Source: the supplement of paper PMC7380943
# Counter-ions that a name gives are not always drawn. ± gives the standard deviation of the averaged measurements.
# Assays:
# [1] = test system: CLZ3 (HCA2 human fibroblast dual HR-NHEJ reporter); test: NHEJ repair efficiency (GFP+ cells) relative to control (log10 fold); higher = more non-homologous end joining; details: 5 µM; doxycycline 0.5 ug/mL
# [2] = test system: CLZ3 (HCA2 human fibroblast dual HR-NHEJ reporter); test: HR repair efficiency (tdTomato+ cells) relative to control (log10 fold); higher = more homologous recombination; details: 5 µM; doxycycline 0.5 ug/mL
# 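Throughout, for HR repair efficiency (tdTomato+ cells) relative to control: compound given one day before doxycycline, which switches on I-SceI endonuclease expression to create double-strand breaks within the integrated reporter.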
# 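Throughout, for NHEJ repair efficiency (GFP+ cells) relative to control: compound given one day ahead of doxycycline, which switches on I-SceI endonuclease to cut the chromosomally integrated reporter and create DSBs.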
Compound,NHEJ repair efficiency (log10) [1],HR repair efficiency (log10) [2]
O=C1OC2(c3ccccc3Oc3ccccc32)c2ccccc21 [Fluoran],0.0054,0.0374
O=C(/C=C/c1ccc(O)c(O)c1)O[C@@H](C(=O)O)[C@@H](O)C(=O)O [Caftaric Acid],-0.0695,-0.0835
CC(=O)S[C@@H]1CC2=CC(=O)CC[C@]2(C)[C@H]2CC[C@@]3(C)[C@@H](CC[C@@]34CCC(=O)O4)[C@H]12 [Spironolactone],0.15,-0.0059
CC(CCC(OC1OC(CO)C(O)C(O)C1OC1OC(CO)C(O)C(O)C1O)C(C)(C)O)C1CCC2(C)C3CC=C4C(CCC(OC5OC(COC6OC(CO)C(O)C(O)C6O)C(O)C(O)C5O)C4(C)C)C3(C)C(O)CC12C (centres undefined) [Mogroside IV],0.0766,0.171
Nc1ncnc2c1ncn2[C@@H]1O[C@H](CO)[C@@H](O)[C@H]1O [Adenosine],-0.0785,-0.0239
"O=C1c2cccc(O)c2C(=O)c2c(O)cccc21 [1,8-Dihydroxyanthraquinone]",-0.286,-0.106
OC[C@H]1O[C@H](OC[C@H]2O[C@H](O[C@]3(CO)O[C@H](CO)[C@@H](O)[C@@H]3O)[C@H](O)[C@@H](O)[C@@H]2O)[C@H](O)[C@@H](O)[C@H]1O [Raffinose],-0.133,-0.00512
O=C(O)CC(O)C(=O)O (centres undefined) [Malic Acid],-0.069,-0.141
C[C@@H]1O[C@@H](OC[C@H]2O[C@@H](Oc3cc(O)c4c(=O)cc(-c5ccc(O)cc5)oc4c3)[C@H](O[C@@H]3O[C@@H](C)[C@H](O)[C@@H](O)[C@H]3O)[C@@H](O)[C@@H]2O)[C@H](O)[C@H](O)[C@H]1O [Ligustroflavone],0.105,0.0603
OC[C@H]1O[C@@H](Oc2cc(O)cc(/C=C/c3ccc(O)cc3)c2)[C@H](O)[C@@H](O)[C@@H]1O [Polydatin],0.036,0.288
COC(=O)C1=CO[C@@H](O)[C@@H]2C(CO)=CC[C@H]12 [Genipin],-0.0273,0.00524
COc1ccc(-c2cc(=O)c3c(O)cc(O)cc3o2)cc1 [Acacetin],-0.203,0.0794
C=C(C)[C@@H]1CC[C@]2(C)CC[C@]3(C)[C@H](CC[C@@H]4[C@@]5(C)CC[C@H](O)C(C)(C)[C@@H]5CC[C@]43C)[C@@H]12 [Lupeol],0.0011,0.06
CC1(C)C2CCC1(C)C(O)C2 (centres undefined) [Borneol],0.0116 ± 0.059,0.0372 ± 0.12
Cc1ccc(C(C)C)c(O)c1 [Thymol],0.108,0.0691
O=C1/C(=C2\Nc3ccccc3C2=O)Nc2ccccc21 [Indigo],-0.108,-0.0903
C[C@@]12C[C@@]3(O)O[C@@H](O1)[C@]1(COC(=O)c4ccccc4)[C@H]3C[C@@]12O[C@@H]1O[C@H](CO)[C@@H](O)[C@H](O)[C@H]1O [Paeoniflorin],0.122,0.213
COc1ccc2c(c1O)-c1c(O)c(OC)cc3c1[C@H](C2)[N+](C)(C)CC3 [Magnoflorine hydrochloride],-0.0605,-0.0478
COc1c2c(cc3oc(CO)cc(=O)c13)O[C@H](C(C)(C)O)C2 [Cimifugin],0.0139,-0.0036
COc1ccc([C@@H]2OC[C@H]3[C@@H]2CO[C@@H]3c2ccc(O[C@@H]3O[C@H](CO)[C@@H](O)[C@H](O)[C@H]3O)c(OC)c2)cc1OC [Forsythin],-0.0743,-0.0814
C=CCc1ccc(OC)c(OC)c1 [Methyleugenol],0.14,0.161
O=Cc1ccc(O)c(O)c1 [Protocatechuic aldehyde],-0.212,-0.256
O=C(/C=C/c1ccc(O)c(O)c1)O[C@H](C(=O)O)[C@H](OC(=O)/C=C/c1ccc(O)c(O)c1)C(=O)O [Chicoric Acid],0.0111,0.107
c1cc2c(cc1O[C@H]1OC[C@H]3[C@@H]1CO[C@@H]3c1ccc3c(c1)OCO3)OCO2 [Sesamolin],0.101,0.22
C/C=C(/C)C(=O)O[C@@H]1[C@H](OC(=O)CC(C)C)c2c(ccc3ccc(=O)oc23)OC1(C)C [Praeruptorin C],-0.0108,0.00182
Cn1c(=O)c2nc[nH]c2n(C)c1=O [Theophylline],0.0481,0.0978
COc1cc(O)c2c(=O)c(-c3ccc(O)cc3)coc2c1 [Prunusetin],-0.0809,-0.16
